Experimental findings from ChEMBL document CHEMBL3988442, “University of Dundee, Small-Polar-MMV Screening Library” (2021) are described below.

Design in all cases: scale not given: direction of the effect not stated beside the values
Assay [1] addresses Protein translocase subunit SecA (Escherichia coli (strain K12)) (UniProt P10408). Nature of the assay: Assay to Identify E. coli SecA ATPase Inhibitors. Conditions: 30 µM. The assay is classed as functional.
The target of assay [2] is T1, Ubiquitin-activating enzyme e1, putative (Leishmania donovani (strain BPK282A1)) (UniProt E9BSI1).
T1 sequence (whole entry): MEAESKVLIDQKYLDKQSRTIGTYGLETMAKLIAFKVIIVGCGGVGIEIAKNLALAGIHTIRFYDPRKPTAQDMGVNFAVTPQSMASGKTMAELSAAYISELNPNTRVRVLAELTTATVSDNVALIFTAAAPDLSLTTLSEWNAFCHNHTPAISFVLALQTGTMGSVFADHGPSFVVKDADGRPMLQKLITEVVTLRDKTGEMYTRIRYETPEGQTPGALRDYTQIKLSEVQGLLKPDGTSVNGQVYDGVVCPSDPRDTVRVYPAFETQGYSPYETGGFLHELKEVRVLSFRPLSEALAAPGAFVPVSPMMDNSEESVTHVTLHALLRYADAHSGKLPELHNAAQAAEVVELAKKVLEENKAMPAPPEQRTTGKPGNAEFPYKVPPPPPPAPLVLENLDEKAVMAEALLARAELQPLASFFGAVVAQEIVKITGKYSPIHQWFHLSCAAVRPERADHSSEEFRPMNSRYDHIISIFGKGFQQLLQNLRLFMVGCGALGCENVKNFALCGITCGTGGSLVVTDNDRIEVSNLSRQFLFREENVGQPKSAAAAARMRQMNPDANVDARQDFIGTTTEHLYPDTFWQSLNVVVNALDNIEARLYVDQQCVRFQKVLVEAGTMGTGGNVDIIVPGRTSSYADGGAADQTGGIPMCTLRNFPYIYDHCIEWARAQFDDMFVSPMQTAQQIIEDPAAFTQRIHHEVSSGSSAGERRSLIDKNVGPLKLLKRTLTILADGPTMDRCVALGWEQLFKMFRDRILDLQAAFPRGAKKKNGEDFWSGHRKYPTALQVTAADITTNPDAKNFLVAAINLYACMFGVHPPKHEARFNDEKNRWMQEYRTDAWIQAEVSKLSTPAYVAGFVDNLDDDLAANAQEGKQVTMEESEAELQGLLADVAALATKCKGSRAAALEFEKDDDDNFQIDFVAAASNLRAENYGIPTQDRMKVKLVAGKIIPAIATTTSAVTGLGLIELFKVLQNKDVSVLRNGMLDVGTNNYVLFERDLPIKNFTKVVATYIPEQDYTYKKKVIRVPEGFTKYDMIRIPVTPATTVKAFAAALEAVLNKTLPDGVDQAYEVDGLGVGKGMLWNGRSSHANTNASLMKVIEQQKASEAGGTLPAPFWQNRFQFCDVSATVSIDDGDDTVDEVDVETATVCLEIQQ
The assay is described as follows: Leishmania donovani Ubiquitin Activating Enzyme (LdE1). The assay is classed as functional. As to conditions: 30 µM.

The target in assay [3] is Sialic acid-binding Ig-like lectin 9 (Homo sapiens) (UniProt Q9Y336). The assay is described as follows: Hs-Siglec9 ALPHAscreen SOP 20170721. Conditions: 10 µM. (Bead proximity is the source of the signal in Alpha formats.)
For another assay, the system named is Trypanosoma cruzi. The assay is described as follows: Trypanosoma cruzi phosphomannomutase and mannose-1-phosphate guanylyltransferase assay. As to conditions: 10 µM. The assay is classed as functional.
In assay [4] the target is T2, Arginase-2, mitochondrial (Homo sapiens) (UniProt P78540).
T2 sequence (whole entry): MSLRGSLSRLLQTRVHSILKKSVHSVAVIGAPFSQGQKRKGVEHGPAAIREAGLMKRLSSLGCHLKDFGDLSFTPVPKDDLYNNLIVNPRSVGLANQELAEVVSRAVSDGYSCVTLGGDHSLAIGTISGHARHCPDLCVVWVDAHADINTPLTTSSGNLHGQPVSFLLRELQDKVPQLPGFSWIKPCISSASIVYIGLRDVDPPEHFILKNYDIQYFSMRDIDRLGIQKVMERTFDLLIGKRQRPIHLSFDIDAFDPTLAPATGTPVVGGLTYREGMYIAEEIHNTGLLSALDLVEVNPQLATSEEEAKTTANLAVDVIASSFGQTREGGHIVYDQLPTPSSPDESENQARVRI
The assay is described as follows: in vitro enzyme assay to detect the production of urea directly proportional to the activity of Arginase II. Note: in the data most compounds retested in dose-response had high values. The assay is classed as functional. As to conditions: 33.3 µM.

Assay [5] concerns the target T3, Proteasome subunit beta (Trypanosoma cruzi) (UniProt O96673).
T3 sequence (whole entry): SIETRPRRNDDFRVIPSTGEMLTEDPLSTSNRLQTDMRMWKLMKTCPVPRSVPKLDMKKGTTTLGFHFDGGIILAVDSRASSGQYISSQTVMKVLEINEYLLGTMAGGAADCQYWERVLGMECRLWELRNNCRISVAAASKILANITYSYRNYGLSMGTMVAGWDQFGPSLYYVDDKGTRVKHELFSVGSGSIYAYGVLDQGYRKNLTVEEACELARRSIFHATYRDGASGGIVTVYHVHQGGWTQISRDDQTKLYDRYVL
The assay is described as follows: Trypanosoma cruzi proteasome chymotrypsin-like activity (TcProtChymo) assay. Note: in the data most compounds retested in dose-response had high values. Conditions: 9.37 µM. The assay is classed as functional.

Another assay is filed under the species Homo sapiens. The assay is described as follows: To identify inhibition of the IFN signalling (Jak-Stat) pathway via expression of an eGFP reporter gene under the control of an IFN-stimulated response element (ISRE) containing MxA promoter. The assay is classed as functional. Conditions: 30 µM. (In general: Reporter assays use an easily measured gene product as a stand-in for the process of interest.)

The target in assay [6] is T4, Tyrosyl-tRNA synthetase, putative (Trypanosoma cruzi (strain CL Brener)) (UniProt Q4DSP6).
T4 sequence (whole entry): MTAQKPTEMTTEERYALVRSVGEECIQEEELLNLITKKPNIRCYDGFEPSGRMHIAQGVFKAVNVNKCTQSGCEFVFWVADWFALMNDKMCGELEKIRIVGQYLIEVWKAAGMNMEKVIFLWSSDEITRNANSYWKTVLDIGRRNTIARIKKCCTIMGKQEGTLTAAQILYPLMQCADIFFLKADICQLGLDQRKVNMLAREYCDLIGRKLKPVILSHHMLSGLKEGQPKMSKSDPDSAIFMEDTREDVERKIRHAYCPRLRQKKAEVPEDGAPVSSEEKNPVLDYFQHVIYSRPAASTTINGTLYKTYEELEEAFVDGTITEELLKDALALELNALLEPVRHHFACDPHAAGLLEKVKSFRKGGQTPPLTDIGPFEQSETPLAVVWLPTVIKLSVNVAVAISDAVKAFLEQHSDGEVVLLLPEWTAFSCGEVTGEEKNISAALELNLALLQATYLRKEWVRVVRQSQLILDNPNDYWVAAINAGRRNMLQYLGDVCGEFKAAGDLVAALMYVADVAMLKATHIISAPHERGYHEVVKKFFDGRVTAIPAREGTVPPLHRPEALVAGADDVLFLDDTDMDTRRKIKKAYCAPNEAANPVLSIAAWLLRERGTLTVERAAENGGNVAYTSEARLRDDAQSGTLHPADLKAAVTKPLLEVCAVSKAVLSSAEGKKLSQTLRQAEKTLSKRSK
The assay is described as follows: Trypanosoma cruzi tyrosyl tRNA synthetase (TcYRS) _High Tyrosine SOP. Note: in the data most compounds retested in dose-response had high values. The assay is classed as functional. Conditions: 30 µM.

Assay [7] concerns the target T4, Tyrosyl-tRNA synthetase, putative (Trypanosoma cruzi (strain CL Brener)). The assay is described as follows: Trypanosoma cruzi tyrosyl tRNA synthetase (TcYRS) SOP. The assay is classed as functional. Conditions: 30 µM.
For assay [8], the target named is Chromo domain-containing protein 1 (Saccharomyces cerevisiae (strain ATCC 204508 / S288c) (Baker's yeast)) (UniProt P32657). The assay is described as follows: ScCHD-1 Enzyme Inhibition Assay. Note: in the data most compounds retested in dose-response had high values. The assay is classed as functional. Conditions: 30 µM.

Molecules are shown by their SMILES. For part of these data: Measured potencies and affinities stand elsewhere.

Sequence of Protein translocase subunit SecA (Escherichia coli (strain K12)) (P10408 whole entry): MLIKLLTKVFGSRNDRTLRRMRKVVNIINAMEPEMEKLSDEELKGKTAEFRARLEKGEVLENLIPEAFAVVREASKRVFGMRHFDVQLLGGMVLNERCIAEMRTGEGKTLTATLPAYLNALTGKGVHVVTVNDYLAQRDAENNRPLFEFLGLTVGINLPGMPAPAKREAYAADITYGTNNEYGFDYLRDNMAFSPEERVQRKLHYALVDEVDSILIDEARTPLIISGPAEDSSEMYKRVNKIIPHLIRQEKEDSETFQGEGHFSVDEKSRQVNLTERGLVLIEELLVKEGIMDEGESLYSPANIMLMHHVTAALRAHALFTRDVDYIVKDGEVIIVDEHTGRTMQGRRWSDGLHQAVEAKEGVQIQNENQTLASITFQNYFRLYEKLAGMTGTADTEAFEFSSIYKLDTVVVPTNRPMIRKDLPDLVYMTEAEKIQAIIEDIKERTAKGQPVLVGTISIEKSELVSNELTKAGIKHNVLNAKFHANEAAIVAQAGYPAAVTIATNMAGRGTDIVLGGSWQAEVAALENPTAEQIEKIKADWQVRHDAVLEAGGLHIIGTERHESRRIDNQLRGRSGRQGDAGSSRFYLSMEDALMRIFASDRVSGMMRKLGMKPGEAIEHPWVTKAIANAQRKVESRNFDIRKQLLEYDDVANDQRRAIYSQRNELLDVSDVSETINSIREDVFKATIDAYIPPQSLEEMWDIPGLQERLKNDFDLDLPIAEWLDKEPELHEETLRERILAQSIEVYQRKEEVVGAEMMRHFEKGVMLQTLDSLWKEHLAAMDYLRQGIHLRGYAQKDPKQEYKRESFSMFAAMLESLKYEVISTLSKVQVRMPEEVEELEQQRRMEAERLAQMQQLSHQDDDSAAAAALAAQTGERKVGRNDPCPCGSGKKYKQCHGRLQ
Sequence of Chromo domain-containing protein 1 (Saccharomyces cerevisiae (strain ATCC 204508 / S288c) (Baker's yeast)) (P32657 whole entry, the tested form may be a part): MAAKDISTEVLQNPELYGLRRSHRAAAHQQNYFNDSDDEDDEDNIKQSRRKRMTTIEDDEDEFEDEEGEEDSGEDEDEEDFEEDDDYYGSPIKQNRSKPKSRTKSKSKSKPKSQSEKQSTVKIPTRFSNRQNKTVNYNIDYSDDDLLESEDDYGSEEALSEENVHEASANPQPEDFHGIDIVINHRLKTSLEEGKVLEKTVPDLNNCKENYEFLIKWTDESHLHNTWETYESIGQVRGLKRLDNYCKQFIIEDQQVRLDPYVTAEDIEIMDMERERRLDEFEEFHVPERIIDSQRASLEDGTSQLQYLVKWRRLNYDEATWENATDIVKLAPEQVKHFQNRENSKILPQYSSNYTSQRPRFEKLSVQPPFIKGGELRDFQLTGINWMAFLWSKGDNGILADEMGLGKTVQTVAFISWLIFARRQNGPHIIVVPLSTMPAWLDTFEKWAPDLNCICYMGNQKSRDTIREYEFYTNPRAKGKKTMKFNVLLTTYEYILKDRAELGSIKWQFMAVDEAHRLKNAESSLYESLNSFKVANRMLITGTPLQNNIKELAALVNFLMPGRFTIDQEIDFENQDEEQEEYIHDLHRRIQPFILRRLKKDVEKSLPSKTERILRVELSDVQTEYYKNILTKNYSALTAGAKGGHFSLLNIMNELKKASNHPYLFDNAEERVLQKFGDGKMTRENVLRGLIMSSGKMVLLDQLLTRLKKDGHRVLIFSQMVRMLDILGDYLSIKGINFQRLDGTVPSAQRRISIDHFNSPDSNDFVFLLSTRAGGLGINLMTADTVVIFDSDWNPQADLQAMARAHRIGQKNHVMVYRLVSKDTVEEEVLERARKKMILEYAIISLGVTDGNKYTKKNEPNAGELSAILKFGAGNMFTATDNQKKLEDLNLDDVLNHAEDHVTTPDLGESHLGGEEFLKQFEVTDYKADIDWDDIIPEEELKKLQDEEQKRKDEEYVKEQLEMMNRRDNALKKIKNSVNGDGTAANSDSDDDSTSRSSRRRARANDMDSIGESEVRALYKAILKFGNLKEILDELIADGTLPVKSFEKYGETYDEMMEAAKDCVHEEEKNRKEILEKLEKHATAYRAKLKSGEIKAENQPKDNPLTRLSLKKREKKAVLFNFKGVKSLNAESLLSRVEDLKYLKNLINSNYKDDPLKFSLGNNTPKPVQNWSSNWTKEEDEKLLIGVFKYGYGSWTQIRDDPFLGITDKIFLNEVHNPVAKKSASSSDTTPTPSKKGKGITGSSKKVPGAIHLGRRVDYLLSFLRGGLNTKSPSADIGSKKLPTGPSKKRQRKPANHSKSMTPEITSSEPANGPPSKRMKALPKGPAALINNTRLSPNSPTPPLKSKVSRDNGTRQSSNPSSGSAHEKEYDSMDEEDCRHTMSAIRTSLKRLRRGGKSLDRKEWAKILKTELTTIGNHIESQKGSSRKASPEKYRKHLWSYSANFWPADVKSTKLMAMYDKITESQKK
Sequence of Sialic acid-binding Ig-like lectin 9 (Homo sapiens) (Q9Y336 whole entry): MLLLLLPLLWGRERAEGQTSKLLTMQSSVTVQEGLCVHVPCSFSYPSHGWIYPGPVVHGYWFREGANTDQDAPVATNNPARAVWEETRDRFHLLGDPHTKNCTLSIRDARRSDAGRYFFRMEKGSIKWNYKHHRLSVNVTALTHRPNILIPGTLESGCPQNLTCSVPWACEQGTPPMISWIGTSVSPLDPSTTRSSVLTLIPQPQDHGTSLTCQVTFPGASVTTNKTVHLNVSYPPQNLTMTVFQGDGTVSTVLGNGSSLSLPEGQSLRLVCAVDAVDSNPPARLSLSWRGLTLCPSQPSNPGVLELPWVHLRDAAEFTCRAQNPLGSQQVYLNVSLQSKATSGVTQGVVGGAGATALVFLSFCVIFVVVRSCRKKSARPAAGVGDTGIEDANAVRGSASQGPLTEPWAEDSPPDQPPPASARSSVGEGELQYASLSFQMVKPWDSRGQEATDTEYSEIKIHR

Regarding `Cc1csc2ncc(-c3ccnc(N4CCN(C)CC4)n3)c(=O)n12`, the Percent Effect in assay [1] is -1.31%; in assay [2], 0%; in assay [3] it was -2.78%; in the assay with Trypanosoma cruzi it was -3.21%; in assay [4] it was -0.444%; in [5], -0.933%. In addition, the Percent Effect is 0.181% in the assay listed under Homo sapiens, -3.68% in assay [6], -10.3% in assay [7] and -10.1% in assay [8].
For the compound `Cc1cccc(C(=O)N2C[C@@H](OCc3cccnc3)[C@H]3OCCC[C@@H]32)n1`, the Percent Effect is -3.43% in assay [1]; 11.7% in assay [2]; -6.23% in [3]; 4.77% in the assay on Trypanosoma cruzi; -4.45% in [4]; 21.6% in [5]. Besides, the Percent Effect in the assay listed under Homo sapiens came out at 5.3%; in assay [6], 8.95%; in assay [7] it was 7.69%; in assay [8], 112%.
On to `Cn1cnc2c1CCN(Cc1csc(-c3ccsc3)n1)C2`, for which the Percent Effect is -0.725% in assay [1]; 0% in assay [2]; -11.7% in [3]; -1.41% in the assay on Trypanosoma cruzi; 3.69% in assay [4]; 13.2% in assay [5]. Also, the Percent Effect is 27.3% in the assay filed under Homo sapiens, 11% in assay [6], 13.2% in [7] and 25% in assay [8].
As to `Cn1cc(C(=O)N2CCCC(Cc3nccs3)C2)cn1` (stereo not given), the Percent Effect in assay [1] was -2.98%; in assay [2], 12%; in assay [3], -0.254%; in the assay with Trypanosoma cruzi it was -2.96%; in [4], 3.54%; in assay [5], 7.55%. Also, the Percent Effect in the assay listed under Homo sapiens was 6.88%; in assay [6] it was 2.12%; in assay [7], 15%; in assay [8], -16.3%.
For `COc1cc(C)c(S(=O)(=O)NCc2cccnc2N(C)C)c(C)c1`, the Percent Effect in assay [1] is 0.224%; in [2] it was 23.4%; in assay [3] it was -2.16%; in the assay with Trypanosoma cruzi, 0%; in [4], -5.53%; in assay [5] it was 19.8%. For the same compound, the Percent Effect is 52.1% in the assay listed under Homo sapiens, 4.9% in [6], 28.2% in assay [7] and -10.7% in [8].
Turning to `CC(C)(N)C(=O)N1CCCC1c1cncc(Oc2ccc(F)cc2)n1` (stereo not given), the Percent Effect is -4.32% in assay [1]; 17.3% in assay [2]; 10.6% in [3]; 0.789% in the assay with Trypanosoma cruzi; -0.443% in [4]; 1.31% in [5]. Further, the Percent Effect in the assay listed under Homo sapiens is -1.85%; in [6] it was 6.35%; in assay [7], 15%; in [8], -24.2%.
Consider `CS(=O)(=O)N1Cc2ccccc2C2(CCN(C(=O)c3ccno3)CC2)C1`, for which the Percent Effect was 2.76% in assay [1]; 19.5% in assay [2]; -5.73% in [3]; -10.7% in the assay on Trypanosoma cruzi; 5.48% in assay [4]; 18.4% in assay [5]. Besides, the Percent Effect in the assay listed under Homo sapiens was 9.88%; in assay [6], 6.76%; in [7] it was 7.5%; in assay [8], -10.6%.
As for `CC(C(=O)Nc1ncccn1)N1CCCN(c2nccs2)CC1` (stereo not given), the Percent Effect was -0.557% in [1]; 15.4% in assay [2]; -8.35% in assay [3]; -7.04% with Trypanosoma cruzi; 2.05% in [4]; 14.8% in assay [5]. For the same compound, the Percent Effect in the assay filed under Homo sapiens was 22.9%; in assay [6] it was 4.31%; in assay [7], 1.21%; in assay [8], -2.28%.
On to `Cc1ccccc1OCCC(=O)N1CCCC(n2cncn2)C1` (stereo not given), for which the Percent Effect in assay [1] is -5.79%; in assay [2], 5.13%; in assay [3], 4.87%; in the assay on Trypanosoma cruzi, 0.657%; in assay [4], 5.33%; in assay [5] it was 4.52%. The Percent Effect was 0.995% in the assay listed under Homo sapiens, 1.44% in assay [6], 10.8% in assay [7] and -3.4% in [8].
For `Cc1nc(-c2ccccc2F)sc1C(=O)N1CCN(C)CC1`, the Percent Effect in assay [1] is -7.34%; in assay [2], 2.7%; in [3] it was 4.45%; in the assay on Trypanosoma cruzi, -0.679%; in assay [4] it was -3.85%; in assay [5], 18.5%. Also, the Percent Effect is 4.62% in the assay listed under Homo sapiens, 3.72% in assay [6], 12.2% in assay [7] and -3.18% in [8].
On to `CSc1ccc(Cl)c(C(=O)N2CCCC(CNS(C)(=O)=O)C2)c1` (stereo not given), for which the Percent Effect in assay [1] is 0.802%; in assay [2] it was 26%; in [3], -6.07%; in the assay on Trypanosoma cruzi it was 1.12%; in assay [4] it was -14.6%; in assay [5], 18.2%. Also, the Percent Effect in the assay listed under Homo sapiens was 13%; in assay [6], 1.96%; in [7] it was 28.2%; in [8], -11.3%.
Take `CCc1cc(C(=O)N2CCC(Nc3ccc(C)nn3)CC2)sc1C`: the Percent Effect in [1] is -4.07%; in [2], 10.7%; in assay [3], -0.268%; with Trypanosoma cruzi it was 3.61%; in [4] it was -4.88%; in assay [5], 2.8%. In addition, the Percent Effect in the assay listed under Homo sapiens is 4.58%; in assay [6], 5.79%; in [7], 7.69%; in assay [8], -9.15%.
